# Source: paper PMC7862700, “An all-to-all approach to the identification of sequence-specific readers for epigenetic DNA modifications on cytosine”
# How the values were obtained:
# Assay in all cases: DAPPL (digital affinity profiling via proximity ligation, sequencing); 10 mM Tris-HCl pH 7.5, 50 mM NaCl, 1 mM DTT, 4% glycerol, room temperature, 30 min; GST-TFs on glutathione beads, 16-mer random dsDNA library, 0.1% formaldehyde crosslink after washing; high values mean tight binding
# Conditions in all cases: protein: recombinant; tags: N-terminal GST; dsDNA, one strand shown
# ERF = target: T1, ERF (Homo sapiens, UniProt P50548 1-548)
# T1 sequence: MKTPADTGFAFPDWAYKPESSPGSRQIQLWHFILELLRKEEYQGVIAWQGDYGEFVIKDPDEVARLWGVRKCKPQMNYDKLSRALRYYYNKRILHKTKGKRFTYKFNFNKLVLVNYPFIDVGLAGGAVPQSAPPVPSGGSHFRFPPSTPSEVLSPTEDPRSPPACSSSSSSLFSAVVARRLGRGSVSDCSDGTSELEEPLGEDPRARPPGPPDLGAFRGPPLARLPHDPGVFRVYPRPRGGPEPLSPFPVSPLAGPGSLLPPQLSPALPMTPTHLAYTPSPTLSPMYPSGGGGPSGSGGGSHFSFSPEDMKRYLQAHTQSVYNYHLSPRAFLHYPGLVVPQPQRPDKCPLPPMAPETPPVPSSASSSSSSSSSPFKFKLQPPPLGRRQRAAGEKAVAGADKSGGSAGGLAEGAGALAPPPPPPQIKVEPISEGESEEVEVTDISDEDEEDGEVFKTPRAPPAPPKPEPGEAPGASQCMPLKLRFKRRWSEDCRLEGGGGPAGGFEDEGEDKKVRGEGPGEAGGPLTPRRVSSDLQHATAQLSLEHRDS
# How it was run: (§1)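 Binding signal is each hexamer's read frequency for a factor divided by its frequency in the tag-only sample. The factors were GST-fused human transcription factors from yeast, captured on glutathione beads, DNA-barcoded and pooled with that sample. Pools were incubated with 200 nmole of a random double-stranded 16-mer DNA library in Tris/NaCl/DTT/glycerol buffer at room temperature for 30 min, then washed, crosslinked with 0.1% formaldehyde, proximity-ligated with BsaI/T4 ligase (1 h, 37 °C), PCR-amplified and sequenced on an Illumina NextSeq500.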
# ETV3L = target: T2, ETV3L (Homo sapiens, UniProt Q6ZN32 1-361)
# T2 sequence: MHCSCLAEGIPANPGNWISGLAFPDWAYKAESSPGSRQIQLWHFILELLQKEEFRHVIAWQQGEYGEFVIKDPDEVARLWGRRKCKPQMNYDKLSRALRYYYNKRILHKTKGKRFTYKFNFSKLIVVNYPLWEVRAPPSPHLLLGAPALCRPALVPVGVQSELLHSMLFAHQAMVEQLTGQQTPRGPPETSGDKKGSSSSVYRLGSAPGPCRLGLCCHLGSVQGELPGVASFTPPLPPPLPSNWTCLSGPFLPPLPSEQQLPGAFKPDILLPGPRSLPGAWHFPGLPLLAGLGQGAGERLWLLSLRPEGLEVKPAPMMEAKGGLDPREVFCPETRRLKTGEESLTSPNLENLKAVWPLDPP
# How it was run: as §1
# ETS2 = target: T3, ETS2 (Homo sapiens, UniProt P15036 1-469)
# T3 sequence: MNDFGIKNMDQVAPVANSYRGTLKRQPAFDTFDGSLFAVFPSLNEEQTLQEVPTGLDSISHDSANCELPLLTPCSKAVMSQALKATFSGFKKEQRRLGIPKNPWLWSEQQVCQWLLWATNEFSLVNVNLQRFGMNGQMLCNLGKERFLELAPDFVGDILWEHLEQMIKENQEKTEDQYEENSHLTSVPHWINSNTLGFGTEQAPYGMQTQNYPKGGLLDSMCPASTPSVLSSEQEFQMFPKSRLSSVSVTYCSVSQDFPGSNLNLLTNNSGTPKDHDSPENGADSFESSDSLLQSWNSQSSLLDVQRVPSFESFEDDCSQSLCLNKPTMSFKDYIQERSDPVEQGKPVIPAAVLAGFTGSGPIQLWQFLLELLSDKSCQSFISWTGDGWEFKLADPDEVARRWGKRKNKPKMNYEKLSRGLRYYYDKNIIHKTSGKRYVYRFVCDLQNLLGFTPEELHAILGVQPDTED
# How it was run: as §1
# SPDEF = target: T4, SPDEF (Homo sapiens, UniProt O95238 1-335)
# T4 sequence: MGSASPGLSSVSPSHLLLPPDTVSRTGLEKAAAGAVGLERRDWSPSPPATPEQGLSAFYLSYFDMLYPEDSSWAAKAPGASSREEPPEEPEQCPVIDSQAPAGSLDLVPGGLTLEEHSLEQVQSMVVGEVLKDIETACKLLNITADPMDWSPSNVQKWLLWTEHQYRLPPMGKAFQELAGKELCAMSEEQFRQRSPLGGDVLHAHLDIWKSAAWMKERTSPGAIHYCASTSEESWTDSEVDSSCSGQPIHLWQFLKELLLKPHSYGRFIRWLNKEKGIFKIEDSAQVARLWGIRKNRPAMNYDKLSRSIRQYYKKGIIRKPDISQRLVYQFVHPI
# How it was run: as §1
# ETV7 = target: T5, ETV7 (Homo sapiens, UniProt Q9Y603 1-341)
# T5 sequence: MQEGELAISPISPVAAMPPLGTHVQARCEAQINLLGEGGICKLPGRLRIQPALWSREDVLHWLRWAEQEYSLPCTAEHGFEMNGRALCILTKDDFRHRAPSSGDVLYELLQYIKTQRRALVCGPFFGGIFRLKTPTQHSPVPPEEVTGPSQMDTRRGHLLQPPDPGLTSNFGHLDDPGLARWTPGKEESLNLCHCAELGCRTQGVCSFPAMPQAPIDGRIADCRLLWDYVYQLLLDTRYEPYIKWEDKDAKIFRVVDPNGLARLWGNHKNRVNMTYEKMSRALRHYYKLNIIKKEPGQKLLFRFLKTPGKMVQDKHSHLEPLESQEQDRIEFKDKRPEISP
# How it was run: as §1
# ELF5 = target: T6, ELF5 (Homo sapiens, UniProt Q9UKW6-2 1-255)
# T6 sequence: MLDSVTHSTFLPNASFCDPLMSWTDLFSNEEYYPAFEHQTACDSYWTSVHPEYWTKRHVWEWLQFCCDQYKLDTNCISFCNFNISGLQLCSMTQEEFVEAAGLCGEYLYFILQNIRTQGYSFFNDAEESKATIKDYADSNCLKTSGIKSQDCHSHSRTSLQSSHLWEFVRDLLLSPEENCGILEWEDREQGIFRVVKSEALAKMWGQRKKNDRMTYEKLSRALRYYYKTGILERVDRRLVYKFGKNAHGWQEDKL
# How it was run: as §1
# ETV3 = target: T7, ETV3 (Homo sapiens, UniProt P41162-2 1-143)
# T7 sequence: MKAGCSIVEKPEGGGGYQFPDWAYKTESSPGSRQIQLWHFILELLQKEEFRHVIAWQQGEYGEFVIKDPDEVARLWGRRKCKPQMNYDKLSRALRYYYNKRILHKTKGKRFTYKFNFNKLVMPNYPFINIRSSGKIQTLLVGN
# How it was run: as §1
# ETV6 = ETV6 (Homo sapiens, UniProt P41212 1-452)
# ETV6, sequence (P41212 whole entry): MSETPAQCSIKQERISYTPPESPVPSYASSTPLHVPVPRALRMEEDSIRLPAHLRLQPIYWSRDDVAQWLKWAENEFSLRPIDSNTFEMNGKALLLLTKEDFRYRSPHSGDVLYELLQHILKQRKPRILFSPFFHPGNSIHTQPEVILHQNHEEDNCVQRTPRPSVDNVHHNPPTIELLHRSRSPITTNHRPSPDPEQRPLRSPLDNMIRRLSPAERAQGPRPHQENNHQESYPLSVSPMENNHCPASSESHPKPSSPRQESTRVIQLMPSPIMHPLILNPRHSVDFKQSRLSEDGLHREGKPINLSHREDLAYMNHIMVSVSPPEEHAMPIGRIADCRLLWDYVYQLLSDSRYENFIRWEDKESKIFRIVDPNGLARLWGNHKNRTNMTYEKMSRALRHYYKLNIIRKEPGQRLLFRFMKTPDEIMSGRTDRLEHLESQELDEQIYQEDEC
# How it was run: as §1
Sequence,binding signal (ERF),binding signal (ETV3L),binding signal (ETS2),binding signal (SPDEF),binding signal (ETV7),binding signal (ELF5),binding signal (ETV3),binding signal (ETV6)
TCCGTA,"1.43 fold enrichment (6-mer frequency, TF over GST control)","1.53 fold enrichment (6-mer frequency, TF over GST control)","1.57 fold enrichment (6-mer frequency, TF over GST control)","1.79 fold enrichment (6-mer frequency, TF over GST control)","1.37 fold enrichment (6-mer frequency, TF over GST control)","2.03 fold enrichment (6-mer frequency, TF over GST control)","1.71 fold enrichment (6-mer frequency, TF over GST control)","1.54 fold enrichment (6-mer frequency, TF over GST control)"
TCTCTA,"1.24 fold enrichment (6-mer frequency, TF over GST control)","1.29 fold enrichment (6-mer frequency, TF over GST control)","1.22 fold enrichment (6-mer frequency, TF over GST control)","1.24 fold enrichment (6-mer frequency, TF over GST control)","1.34 fold enrichment (6-mer frequency, TF over GST control)","1.21 fold enrichment (6-mer frequency, TF over GST control)","1.3 fold enrichment (6-mer frequency, TF over GST control)","1.21 fold enrichment (6-mer frequency, TF over GST control)"
ACATAT,"1.34 fold enrichment (6-mer frequency, TF over GST control)","1.29 fold enrichment (6-mer frequency, TF over GST control)","1.27 fold enrichment (6-mer frequency, TF over GST control)","1.38 fold enrichment (6-mer frequency, TF over GST control)","1.37 fold enrichment (6-mer frequency, TF over GST control)","1.2 fold enrichment (6-mer frequency, TF over GST control)","1.28 fold enrichment (6-mer frequency, TF over GST control)","1.21 fold enrichment (6-mer frequency, TF over GST control)"
GCCTCT,"1.25 fold enrichment (6-mer frequency, TF over GST control)","1.32 fold enrichment (6-mer frequency, TF over GST control)","1.25 fold enrichment (6-mer frequency, TF over GST control)","1.3 fold enrichment (6-mer frequency, TF over GST control)","1.35 fold enrichment (6-mer frequency, TF over GST control)","1.27 fold enrichment (6-mer frequency, TF over GST control)","1.34 fold enrichment (6-mer frequency, TF over GST control)","1.35 fold enrichment (6-mer frequency, TF over GST control)"
CGGCTC,"1.36 fold enrichment (6-mer frequency, TF over GST control)","1.27 fold enrichment (6-mer frequency, TF over GST control)","1.23 fold enrichment (6-mer frequency, TF over GST control)","1.42 fold enrichment (6-mer frequency, TF over GST control)","1.25 fold enrichment (6-mer frequency, TF over GST control)","1.27 fold enrichment (6-mer frequency, TF over GST control)","1.29 fold enrichment (6-mer frequency, TF over GST control)","1.23 fold enrichment (6-mer frequency, TF over GST control)"
CTTATA,"1.29 fold enrichment (6-mer frequency, TF over GST control)","1.35 fold enrichment (6-mer frequency, TF over GST control)","1.41 fold enrichment (6-mer frequency, TF over GST control)","1.51 fold enrichment (6-mer frequency, TF over GST control)","1.39 fold enrichment (6-mer frequency, TF over GST control)","1.48 fold enrichment (6-mer frequency, TF over GST control)","1.28 fold enrichment (6-mer frequency, TF over GST control)","1.33 fold enrichment (6-mer frequency, TF over GST control)"
TAAACT,"1.35 fold enrichment (6-mer frequency, TF over GST control)","1.17 fold enrichment (6-mer frequency, TF over GST control)","1.18 fold enrichment (6-mer frequency, TF over GST control)","1.01 fold enrichment (6-mer frequency, TF over GST control)","1.04 fold enrichment (6-mer frequency, TF over GST control)","1.16 fold enrichment (6-mer frequency, TF over GST control)","1.15 fold enrichment (6-mer frequency, TF over GST control)","1.13 fold enrichment (6-mer frequency, TF over GST control)"
ACATAA,"1.05 fold enrichment (6-mer frequency, TF over GST control)","1.1 fold enrichment (6-mer frequency, TF over GST control)","1.07 fold enrichment (6-mer frequency, TF over GST control)","1.03 fold enrichment (6-mer frequency, TF over GST control)","1.11 fold enrichment (6-mer frequency, TF over GST control)","1.09 fold enrichment (6-mer frequency, TF over GST control)","1.09 fold enrichment (6-mer frequency, TF over GST control)","1.08 fold enrichment (6-mer frequency, TF over GST control)"
